Compound activity deposited in PubChem BioAssay by National Center for Advancing Translational Sciences (NCATS).
HP1b binding inh = blocks HP1-beta chromodomain binding to methylated histone tails. AlphaScreen HP1-beta / biotin-H3K9me3 peptide binding. Potency, µM (top dose mostly 114 µM), actives largely listed as inhibitors. hit rate 0.56% among 390,000; also: nearly all actives have a fitted effect of over 70% in size
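Compound inhibition of the preformed complex between 50 nM HP1-beta and 50 nM biotinylated H3K9me3 peptide was read by AlphaScreen. Buffer was PBS pH 7.4 with 0.01% Tween-20. Incubations ran 30 min at room temperature, with 10 ug/mL donor/acceptor beads.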
BAZ2B inh = blocks human BAZ2B; Q9UIF8; AlphaScreen BAZ2B-H3K14Ac peptide displacement; Potency, µM (doses to about 114 µM), most hits filed as inhibitors; hit rate 4.4% among 360,000; also: nearly all actives have a fitted effect of over 60% in size
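AlphaScreen luminescence quantifies BAZ2B engagement of H3K14Ac peptide; the protein and biotinylated peptide are both at 50 nM final, buffer PBS pH 7.4 with 0.01% Tween-20, all steps at room temperature.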
Six1-Eya2 blk = inhibitors of human Six1/Eya2 interaction. Q15475+O00167. activity change, % (no concentration beside the values). AlphaScreen GST-Six1/His-Eya2 binding, biochemical; stronger effect = lower value. hit rate 0.56% among 360,000. AID 651725; in the data active = activity change below about -65%; inconclusive = mostly about -30% to -63%
Target sequence (O00167 whole entry, looked up): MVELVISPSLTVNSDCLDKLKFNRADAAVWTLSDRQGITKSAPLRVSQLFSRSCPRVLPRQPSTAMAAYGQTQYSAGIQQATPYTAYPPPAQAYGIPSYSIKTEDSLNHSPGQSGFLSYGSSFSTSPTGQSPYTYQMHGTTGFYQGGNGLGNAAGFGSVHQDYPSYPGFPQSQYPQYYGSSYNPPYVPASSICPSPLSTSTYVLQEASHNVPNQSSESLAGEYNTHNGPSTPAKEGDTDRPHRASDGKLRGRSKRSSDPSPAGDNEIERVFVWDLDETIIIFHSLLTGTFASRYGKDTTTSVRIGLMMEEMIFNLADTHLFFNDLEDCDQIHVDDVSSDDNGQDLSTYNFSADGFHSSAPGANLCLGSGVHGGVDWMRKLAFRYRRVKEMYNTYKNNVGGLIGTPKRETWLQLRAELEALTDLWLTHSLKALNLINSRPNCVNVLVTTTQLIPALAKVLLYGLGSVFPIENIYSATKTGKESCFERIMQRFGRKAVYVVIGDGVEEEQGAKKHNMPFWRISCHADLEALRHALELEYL
Target sequence (Q15475 whole entry, looked up): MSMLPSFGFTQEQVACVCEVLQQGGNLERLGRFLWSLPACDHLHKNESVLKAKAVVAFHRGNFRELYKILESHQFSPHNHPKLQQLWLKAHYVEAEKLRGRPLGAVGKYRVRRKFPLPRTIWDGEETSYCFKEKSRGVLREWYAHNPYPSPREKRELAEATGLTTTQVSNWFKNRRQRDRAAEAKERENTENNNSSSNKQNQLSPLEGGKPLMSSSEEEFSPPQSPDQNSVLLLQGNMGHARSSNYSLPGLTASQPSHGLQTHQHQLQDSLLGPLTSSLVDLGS
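Compounds are tested against tagged Six1 and Eya2 proteins bridged by glutathione donor and nickel acceptor beads; after a one-hour incubation at 37 °C without light, AlphaScreen emission is recorded.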
CtBP-E1A blk = inhibitors of CtBP/E1A interaction | AID 651724 | hit rate 0.49% among 340,000 | AlphaScreen GST-E1A/His-CtBP binding, 1536-well; stronger effect = lower value | activity change, % (test concentration not listed); in the data active = activity change below about -65%; inconclusive = mostly about -30% to -63%
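Protein mix (5X: 125 nM each GST-E1A, His-CtBP) was incubated with pinned compound 2 h at 37 deg C in dark, in 50 mM Tris pH 8.0 buffer with 300 mM NaCl. Glutathione donor and nickel acceptor beads followed; AlphaScreen signal read after 1 h.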
JMJD2A Tudor = blocks the human JMJD2A Tudor domain. O75164. AlphaScreen JMJD2A-Tudor / H3K4me3 peptide binding. Potency, µM (highest dose often 114 µM), actives largely listed as inhibitors. hit rate 4.4% among 390,000. AID 504339; also: nearly all actives have a fitted effect of over 50% in size
TDP1 block = TDP1 (human) enzyme inhibition; Q9NUW8; recombinant TDP1, AlphaScreen DNA substrate cleavage; Potency, µM (highest dose often 130 µM), most hits filed as inhibitors; hit rate 0.28% among 350,000; AID 485290; also: nearly all actives have a fitted effect of over 40% in size
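Compounds were preincubated with Tdp1 (1 nM final) for 15 min at room temperature before substrate (15 nM final) started a 5 min reaction; beads (10 ug/ml final) were then added for 10 min before AlphaScreen detection.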
Numbers stand for hits; – = inactive; ? = inconclusive; · = no result given; [ ] = dose if it differs, or a comment. Most compounds without a hit are left out; they make up all but 5.3% or so of the library. Unless noted, calls follow the shape of the dose curve; as a rule, active = well fitted inhibition curve with a large enough effect; inconclusive = small, poorly fitted or top-dose-only effect; inactive = no such curve, though single readings can be large or run the other way.

SMILES	HP1b binding inh	BAZ2B inh	Six1-Eya2 blk	CtBP-E1A blk	JMJD2A Tudor	TDP1 block
S=c1[nH]c(-c2ccccc2)cn1/N=C/c1cccs1	–	–	–	–	3.2µM	–
Cc1cc(C)c2c(=O)n(CC(=O)Nc3cccc(Cl)c3C)sc2n1	7.9µM	?	–	–	2µM	–
O=C(COC(=O)c1cccc(S(=O)(=O)N2CCN(c3ccccc3)CC2)c1)NCc1ccco1	–	45µM	–	–	22µM	79µM
Fc1ccc(-c2noc3ncnc(NC4CCCCC4)c23)cc1	–	–	·	·	–	–
COCCn1c(=S)[nH]c2cc(C(=O)NCC3CCCO3)ccc2c1=O (stereo not drawn)	–	?	–	–	18µM	–
CC(NC(=O)c1cccs1)c1n[nH]c(=S)n1C (stereo not drawn)	–	–	–	–	8.9µM	–
CCCn1c(SCC(=O)N2c3ccc(F)cc3CCC2C)nnc1-c1ccccn1 (stereo not drawn)	?	–	–	–	71µM	–
CN(C)CCn1c(=O)n(Cc2ccco2)c(=O)c2c3c(sc21)CCCCC3	–	?	–	–	?	–
CC(C)=CCc1c2c(c(O)c3c(=O)c4c(oc13)-c1cc(O)c(O)cc1OC4C=C(C)C)C=CC(C)(C)O2 (stereo not drawn)	?	·	–	–	35.5µM	·
Cc1sc2ccccc2[n+]1CC(=O)O	–	–	–	–	?	–
Cn1c(COc2ccccc2O)[n+](C)c2ccccc21	–	–	–	·	–	·
COC(=O)c1c(C)sc(-c2c(-c3ccc4c(c3)OCCO4)[nH]c3c2c(=O)[nH]c(=O)n3C)c1O	–	–	·	·	–	–
Nc1c(C(=O)N2CCCCC2)sc(=S)n1-c1ccccc1	14µM	?	–	–	50µM	–
CCc1nn(CC(=O)Nc2ccc(N(CC)CC)cc2C)c(=O)c2cc3sccc3n12	–	–	·	·	–	–
CCN(CC)c1ccc(C2Nc3cccc4cccc(c34)N2)c(O)c1	?	11µM	–	–	35µM	–
O=C1c2ccccc2C(O)N1Cc1ccc2c(c1)OCO2 (stereo not drawn)	–	–	–	–	–	–
Fc1ccc(N2CCN(Cc3ccccn3)CC2)cc1	?	50.1µM	–	–	11.2µM	–
CCCCOC(=O)Cn1c(=O)oc2ccc(C)cc21	–	–	–	–	–	–
CCN(CC)S(=O)(=O)c1cccc(-c2n[nH]c(=S)n2/N=C/c2ccc(Br)cc2)c1	–	–	–	–	?	–
C=CCc1ccc(OCCCNCc2ccccc2)c(OC)c1	?	50.1µM	–	·	28.2µM	·
O=C(CN1CCCCCCC1)N/N=C/c1ccccc1F	–	56µM	–	–	71µM	–
CCOCCOC(=O)c1cccc(NC(=O)OCC)c1	–	–	–	–	–	–
CCN(CC)c1ccc(NC(=O)c2cc(S(=O)(=O)N3CCc4ccccc43)cn2C)c(C)c1	–	–	·	·	–	–
COc1ccc(Nc2c3c(nc4ccc(NC(=O)/C=C/c5cc(OC)c(OC)c(OC)c5)cc24)CCCC3)cc1OC	–	10µM	·	·	?	–
COC(=O)NC(CC(C)=O)c1ccc(Cl)cc1 (stereo not drawn)	·	·	·	·	·	–[21 µM]
SMILES	HP1b binding inh	BAZ2B inh	Six1-Eya2 blk	CtBP-E1A blk	JMJD2A Tudor	TDP1 block
COc1ccc(NC(=O)CSc2nccn2Cc2ccco2)cc1	–	–	–	–	–	–
O=S(=O)(CCc1ccccc1)c1nnnn1C1CCCCC1	·	·	·	·	·	–
CN(C1=C(N2CCCCC2)C(=O)c2ccccc2C1=O)c1ccccc1	?	2.82µM	-83.3	–	3.98µM	–
O=C(CNCc1ccc(Cl)cc1)Nc1cc(S(=O)(=O)N2CCCC2)ccc1Cl	?	·	–	–	3.5µM	·
COCCNC(=S)N/N=C(\C)c1ccccc1O	–	10µM	-68.8	?	–	–
COc1ccc(N2CCN(C3CCCN(S(=O)(=O)c4ccccc4)C3)CC2)cc1 (stereo not drawn)	?	71µM	–	–	?	–
COc1ccc(C)cc1NC(=O)Cc1c(C(=O)O)c(C)cn1C	–	–	·	·	–	–
CC1(CC(=O)N/N=C/c2cc([N+](=O)[O-])c(O)cc2O)OCCO1	8.9µM	50µM	-89	·	?	?
